System: Vero E6 infected with SARS-CoV-2
Assay: inhibition of SARS-CoV-2 cytopathic effect; higher = more antiviral protection, active = above 15
Conditions: 48 h

Measured: inhibition of SARS-CoV-2 cytopathic effect

Cc1nc(C)c(-c2ccc(C3CCC(CC(=O)O)CC3)cc2)nc1C(N)=O (stereo not given)
inactive: 1 nM 5.02% | 8.33 nM 2.17% | 100 nM 0.91% | 833.33 nM 3.12% | 10000 nM -3.42%

COc1ccc(CNC(=O)/C=C/c2ccc3[nH]cc(CCN(C)C)c3c2)cc1
inactive: 1 nM 2.58% | 8.33 nM 0.05% | 100 nM 1.04% | 833.33 nM 1.72% | 10000 nM 2.86%

Cn1nccc1Nc1nccc(-c2ccn([C@H](CO)c3ccc(Cl)c(F)c3)c(=O)c2)n1
inactive: 1 nM 0.72% | 8.33 nM 0.13% | 100 nM -0.395% | 833.33 nM -5.82% | 10000 nM -9.29%

COCCCN1CCC(NC(=O)c2cc(Cl)c(N)c3c2OCC3)CC1 [prucalopride]
inactive: 1 nM 0.43% | 8.33 nM 1.93% | 100 nM -0.24% | 833.33 nM 3.32% | 10000 nM 1.47%

COc1cccc(-c2ccc([C@@H](Oc3cc(-c4ccc(C[C@H](N)C(=O)O)cc4)nc(N)n3)C(F)(F)F)cc2)c1
inactive: 1 nM -4.34% | 8.33 nM -0.04% | 100 nM 1.61% | 833.33 nM 0.52% | 10000 nM -1.29%

C=Cc1cc(O)cc2nc(-c3ccc(O)c(F)c3)oc12 [prinaberel]
inactive: 1 nM 0.2% | 8.33 nM 0.74% | 100 nM 1.61% | 833.33 nM 0.55% | 10000 nM 0.56%

CC[C@H]1OC(=O)[C@H](C)[C@@H](O[C@H]2C[C@@](C)(OC)[C@@H](O)[C@H](C)O2)[C@H](C)[C@@H](O[C@@H]2O[C@H](C)C[C@H](N(C)C)[C@H]2O)[C@](C)(OC)C[C@@H](C)C(=O)[C@H](C)[C@@H](O)[C@]1(C)O [clarithromycin]
inactive: 1 nM -4.37% | 8.33 nM -0.55% | 100 nM 2.36% | 833.33 nM 1.42% | 10000 nM -3%

Cc1cc(CC(=O)O)n(C)c1C(=O)c1ccc(Cl)cc1 [zomepirac]
inactive: 1 nM -4.55% | 8.33 nM -6.14% | 100 nM -5.66% | 833.33 nM -0.27% | 10000 nM -0.22%

CC(C)(C)c1cc(C=C(C#N)C#N)cc(C(C)(C)C)c1O [tyrphostin-A9]
inactive: 1 nM 1.9% | 8.33 nM 1.44% | 100 nM 4.1% | 833.33 nM 8.55% | 10000 nM 6.42%

CCCN(CCC)CCc1cccc2c1CC(=O)N2 [ropinirole]
inactive: 1 nM 0.18% | 8.33 nM -0.55% | 100 nM -1.05% | 833.33 nM 2.2% | 10000 nM -0.98%

Ic1cc(-c2ccccc2)ncn1 [4-iodo-6-phenylpyrimidine]
inactive: 1 nM -0.63% | 8.33 nM 0.56% | 100 nM -2.43% | 833.33 nM 1.94% | 10000 nM -1.36%

CS(=O)(=O)Nc1ccc([N+](=O)[O-])cc1Oc1ccccc1 [nimesulide]
inactive: 1 nM 0.43% | 8.33 nM -0.72% | 100 nM 1.12% | 833.33 nM 2.18% | 10000 nM 2.92%

COC[C@H](NC(=O)c1cnc(C)s1)C(=O)N[C@@H](COC)C(=O)N[C@@H](Cc1ccccc1)C(=O)[C@@]1(C)CO1 [oprozomib]
inactive: 1 nM 0.33% | 8.33 nM 3.66%
active: 100 nM 38.6% | 833.33 nM 34.5% | 10000 nM 24.7%

CNc1cc2c(Nc3cccc(Br)c3)ncnc2cn1
inactive: 1 nM -1.96% | 8.33 nM -0.58% | 100 nM -1.36% | 833.33 nM -4.84% | 10000 nM -2.22%

C[C@H](NC(=O)/C(C#N)=C/c1cccc(Br)n1)c1ccccc1
inactive: 1 nM -2.07% | 8.33 nM -1.75% | 100 nM -2.65% | 833.33 nM 5.36% | 10000 nM -4.77%

CCC[C@H](N[C@@H](C)C(=O)N1[C@H](C(=O)O)C[C@@H]2CCCC[C@@H]21)C(=O)OCC [perindopril]
inactive: 1 nM -0.73% | 8.33 nM 1.32% | 100 nM -0.77% | 833.33 nM 0.99% | 10000 nM 0.19%

O=C(O)c1ccccc1C(=O)Nc1ccc(S(=O)(=O)Nc2nccs2)cc1 [phthalylsulfathiazole]
inactive: 1 nM -0.6% | 8.33 nM 1.91% | 100 nM 1.2% | 833.33 nM 1.78% | 10000 nM -0.84%

Cc1ccc(-c2c(-c3nn(C)c4ncnc(N5CC[C@H](N6CCCCC6)C5)c34)cnn2C)cc1
inactive: 1 nM -0.9% | 8.33 nM -0.84% | 100 nM 0.89% | 833.33 nM -2.4% | 10000 nM -0.65%
